Laboratory results as given in PubChem BioAssay AID1159580 (chemical genetic matrix, 2015).
About 2,000 (36%) of roughly 5,500 compounds were called active. Not shown: some 18% with an inconclusive outcome. Rule as the data show it: active = normalized growth mostly below about 0.91 (no sharp cut-off); inconclusive = no clear call, values can overlap the other calls; inactive = mostly above about 0.92. This is one part of the list.

Assay: chemical genetic growth profiling, strain panel (AID 1159580);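 also: tested at 20 µM; growth read once vehicle control cultures reached saturation at 30 °C; 1 = growth at the plate median or of vehicle wells; lower values mean less growth of the strain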
Details: growth OD

Measured: normalized growth

Cc1nnc(NS(=O)(=O)c2ccc(N)cc2)s1
inactive: S. cerevisiae deletion strains, locus YKL009W, strain mrt4, hits give low values 1.05 | S. cerevisiae deletion strains, locus YKL068W, hits give low values 0.996 | S. cerevisiae deletion strains, locus YKL085W, strain MDH1 (second series), hits give low values 0.998 | S. cerevisiae deletion strains, locus YKL085W, strain MDH1, hits give low values 0.998 | S. cerevisiae deletion strains, locus YKL160W, strain elf1, hits give low values 1.01 | S. cerevisiae deletion strains, locus YKL190W, strain CNB1, hits give low values 1.02 | S. cerevisiae deletion strains, locus YKR001C, strain vps1, hits give low values 1.02 | S. cerevisiae deletion strains, locus YKR026C, strain gcn3, hits give low values 1.01 | S. cerevisiae deletion strains, locus YKR091W, strain srl3, hits give low values 0.99 | S. cerevisiae deletion strains, locus YLL001W, strain dnm1, hits give low values 0.995 | S. cerevisiae deletion strains, locus YLL026W, hits give low values 0.998 | S. cerevisiae deletion strains, locus YLL041C, strain sdh2, hits give low values 1 | S. cerevisiae deletion strains, locus YLR027C, strain aat2, hits give low values 1.01 | S. cerevisiae deletion strains, locus YLR039C, strain RIC1, hits give low values 1.09 | S. cerevisiae deletion strains, locus YLR058C, strain SHM2, hits give low values 1.01 | S. cerevisiae deletion strains, locus YLR102C, strain apc9, hits give low values 0.985 | S. cerevisiae deletion strains, locus YLR113W, strain HOG1, hits give low values 0.966 | S. cerevisiae deletion strains, locus YLR221C, strain rsa3, hits give low values 1.01 | S. cerevisiae deletion strains, locus YLR258W, strain gsy2, hits give low values 0.997 | S. cerevisiae deletion strains, locus YLR262C, strain YPT6 (second series), hits give low values 0.99 | S. cerevisiae deletion strains, locus YLR262C, strain YPT6, hits give low values 1.07 | S. cerevisiae deletion strains, locus YLR268W, strain sec22, hits give low values 1.04 | S. cerevisiae deletion strains, locus YLR320W, strain mms22, hits give low values 0.99 | S. cerevisiae deletion strains, locus YLR330W, strain CHS5, hits give low values 1.01 | S. cerevisiae deletion strains, locus YLR342W, strain FKS1 (second series), hits give low values 1.04 | S. cerevisiae deletion strains, locus YLR342W, strain FKS1, hits give low values 0.996 | S. cerevisiae deletion strains, locus YLR357W, strain rsc2, hits give low values 1.03 | S. cerevisiae deletion strains, locus YLR370C, strain arc18, hits give low values 1.01 | S. cerevisiae deletion strains, locus YLR371W, strain rom2, hits give low values 0.984 | S. cerevisiae deletion strains, locus YLR384C, strain iki3, hits give low values 1 | S. cerevisiae deletion strains, locus YLR418C, strain cdc73, hits give low values 1.04 | S. cerevisiae deletion strains, locus YML016C, strain PPZ1, hits give low values 1.01 | S. cerevisiae deletion strains, locus YML032C, strain rad52, hits give low values 1.01 | S. cerevisiae deletion strains, locus YML120C, strain ndi1, hits give low values 0.987 | S. cerevisiae deletion strains, locus YML124C, strain tub3, hits give low values 1 | S. cerevisiae deletion strains, locus YMR058W, strain fet3, hits give low values 0.998 | S. cerevisiae deletion strains, locus YMR078C, strain ctf18, hits give low values 0.991 | S. cerevisiae deletion strains, locus YMR125W, strain sto1, hits give low values 0.998 | S. cerevisiae deletion strains, locus YMR129W, hits give low values 1.01 | S. cerevisiae deletion strains, locus YMR205C, strain PFK2, hits give low values 1 | S. cerevisiae deletion strains, locus YMR223W, strain ubp8, hits give low values 0.997 | S. cerevisiae deletion strains, locus YMR231W, strain pep5, hits give low values 1 | S. cerevisiae deletion strains, locus YMR263W, strain SAP30, hits give low values 1.01 | S. cerevisiae deletion strains, locus YMR307W, strain GAS1, hits give low values 0.987 | S. cerevisiae deletion strains, locus YNL067W, strain RPL9B, hits give low values 1.02 | S. cerevisiae deletion strains, locus YNL071W, strain lat1, hits give low values 0.993 | S. cerevisiae deletion strains, locus YNL128W, strain TEP1, hits give low values 1.03 | S. cerevisiae deletion strains, locus YNL153C, strain GIM3, hits give low values 1.01 | S. cerevisiae deletion strains, locus YNL183C, strain NPR1, hits give low values 0.953 | S. cerevisiae deletion strains, locus YNL209W, strain ssb2, hits give low values 1.01 | S. cerevisiae deletion strains, locus YNL233W, strain BNI4, hits give low values 1.01 | S. cerevisiae deletion strains, locus YNL248C, strain rpa49, hits give low values 1.01 | S. cerevisiae deletion strains, locus YNL250W, strain rad50, hits give low values 1.01 | S. cerevisiae deletion strains, locus YNL271C, strain bni1, hits give low values 1 | S. cerevisiae deletion strains, locus YNL298W, strain CLA4, hits give low values 1.03 | S. cerevisiae deletion strains, locus YNL307C, strain MCK1, hits give low values 1 | S. cerevisiae deletion strains, locus YNL322C, strain KRE1 (second series), hits give low values 0.999 | S. cerevisiae deletion strains, locus YNR049C, strain mso1, hits give low values 1 | S. cerevisiae deletion strains, locus YNR052C, strain pop2, hits give low values 0.989 | S. cerevisiae deletion strains, locus YOL006C, strain TOP1, hits give low values 1.04 | S. cerevisiae deletion strains, locus YOL012C, strain htz1 0.962 | S. cerevisiae deletion strains, locus YOL147C, strain pex11, hits give low values 0.986 | S. cerevisiae deletion strains, locus YOR001W, strain rrp6, hits give low values 1 | S. cerevisiae deletion strains, locus YOR061W, strain CKA2, hits give low values 1.01 | S. cerevisiae deletion strains, locus YOR069W, strain VPS5, hits give low values 1.01 | S. cerevisiae deletion strains, locus YOR070C, strain gyp1, hits give low values 1.01 | S. cerevisiae deletion strains, locus YOR080W, strain dia2, hits give low values 1 | S. cerevisiae deletion strains, locus YOR083W, strain WHI5, hits give low values 0.978 | S. cerevisiae deletion strains, locus YOR106W, strain vam3, hits give low values 1.02 | S. cerevisiae deletion strains, locus YOR136W, strain idh2, hits give low values 0.992 | S. cerevisiae deletion strains, locus YOR144C, strain elg1, hits give low values 0.992 | S. cerevisiae deletion strains, locus YOR184W, strain ser1, hits give low values 1.01 | S. cerevisiae deletion strains, locus YOR231W, strain MKK1, hits give low values 1.01 | S. cerevisiae deletion strains, locus YOR265W, strain rbl2, hits give low values 1 | S. cerevisiae deletion strains, locus YOR270C, strain vph1, hits give low values 1.02 | S. cerevisiae deletion strains, locus YOR290C, strain snf2, hits give low values 1 | S. cerevisiae deletion strains, locus YOR316C, strain cot1, hits give low values 0.99 | S. cerevisiae deletion strains, locus YPL051W, strain arl3, hits give low values 1 | S. cerevisiae deletion strains, locus YPL078C, strain atp4, hits give low values 0.999 | S. cerevisiae deletion strains, locus YPL106C, strain sse1, hits give low values 1.02 | S. cerevisiae deletion strains, locus YPL240C, strain hsp82, hits give low values 1.02 | S. cerevisiae deletion strains, locus YPL241C, strain CIN2, hits give low values 1.01 | S. cerevisiae deletion strains, locus YPL256C, strain CLN2, hits give low values 0.979 | S. cerevisiae deletion strains, locus YPR119W, strain clb2, hits give low values 0.989 | S. cerevisiae deletion strains, locus YPR141C, strain kar3, hits give low values 1.01 | S. cerevisiae deletion strains, locus YPR163C, strain tif3, hits give low values 0.992 | S. cerevisiae deletion strains, locus YPR167C, strain met16, hits give low values 0.997 | S. cerevisiae deletion strains, strain wtn01, hits give low values 1.02 | S. cerevisiae strains, strain wild type, hits give low values 1.01
